Data from PubChem BioAssay (NCATS).
Results filed as inconclusive are left out. Active and inactive are the calls of the source. The call rests on the fitted dose curve; in most records, active means well fitted curve in the direction sought with a large enough effect; inconclusive means small, poorly fitted or top-dose-only effect, or another doubt; inactive means no such curve, though single readings can be large; an effect the other way counts as inactive or inconclusive.

Key:
[1] = biological target: Cytochrome P450 2C9 (Homo sapiens) (UniProt P11712); experiment: qHTS Assay for Inhibitors and Substrates of Cytochrome P450 2C9 (AID 883); further: nearly all actives have a fitted effect of over 60% in size; further: potency means the concentration at half of the fitted maximal effect; on activity change, negative = inhibition: on the % scale 0 is the no-effect control and ±100 the full control effect
Sequence of Cytochrome P450 2C9 (Homo sapiens) (P11712 whole entry, looked up): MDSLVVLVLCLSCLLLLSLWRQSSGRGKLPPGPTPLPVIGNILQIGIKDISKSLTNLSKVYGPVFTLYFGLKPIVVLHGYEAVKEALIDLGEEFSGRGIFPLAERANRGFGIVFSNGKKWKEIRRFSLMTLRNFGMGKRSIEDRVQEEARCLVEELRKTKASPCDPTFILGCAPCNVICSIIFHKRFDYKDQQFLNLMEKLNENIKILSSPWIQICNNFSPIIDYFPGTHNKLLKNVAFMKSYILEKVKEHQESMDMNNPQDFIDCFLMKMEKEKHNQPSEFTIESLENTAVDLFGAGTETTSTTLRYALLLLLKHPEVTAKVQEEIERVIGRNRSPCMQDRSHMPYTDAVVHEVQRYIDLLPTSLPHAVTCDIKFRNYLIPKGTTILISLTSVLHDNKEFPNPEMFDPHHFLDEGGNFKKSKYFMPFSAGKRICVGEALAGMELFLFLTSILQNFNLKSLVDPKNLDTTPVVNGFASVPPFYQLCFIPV
Summary of the method: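 Turnover of Luciferin-H (100uM, KM) by 10nM human CYP2C9 was measured over 60 min at 37C with NADPH regeneration; inhibitors and some substrates reduce luminescence. Data normalized to sulphaphenazole 57uM.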

[2] = biological target: ATP-dependent 6-phosphofructokinase (Trypanosoma brucei brucei) (UniProt O15648); experiment: qHTS Assay to Find Inhibitors of T. brucei phosphofructokinase: hit validation (AID 492961);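 further: luminescence reports ADP formed as PFK phosphorylates fructose-6-phosphate with ATP; on the % scale 0 is the no-effect control and ±100 the full control effect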
Sequence of ATP-dependent 6-phosphofructokinase (Trypanosoma brucei brucei) (O15648 whole entry, looked up): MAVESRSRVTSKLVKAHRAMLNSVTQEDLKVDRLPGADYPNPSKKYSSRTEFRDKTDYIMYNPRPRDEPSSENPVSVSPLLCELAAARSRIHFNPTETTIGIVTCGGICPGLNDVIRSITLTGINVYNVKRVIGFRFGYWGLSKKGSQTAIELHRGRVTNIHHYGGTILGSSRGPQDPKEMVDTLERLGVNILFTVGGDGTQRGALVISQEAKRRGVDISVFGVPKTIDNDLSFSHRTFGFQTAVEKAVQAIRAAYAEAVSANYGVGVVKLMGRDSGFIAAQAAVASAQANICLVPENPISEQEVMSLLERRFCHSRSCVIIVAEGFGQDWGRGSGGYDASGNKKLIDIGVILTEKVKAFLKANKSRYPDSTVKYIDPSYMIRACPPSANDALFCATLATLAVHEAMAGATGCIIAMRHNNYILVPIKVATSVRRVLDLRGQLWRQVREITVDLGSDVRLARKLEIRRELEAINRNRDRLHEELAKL
Summary of the method: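 Measures ADP output of PFK (1.25 nM) at 0.1 mM ATP, 0.5 mM F6P, pH 8.0 TEA buffer with 5 mM MgCl2. No-enzyme wells define full inhibition; uninhibited enzyme wells define zero.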

7G8 = experiment: qHTS profiling for inhibitors of Plasmodium falciparum proliferation (AID 504749); further: nearly all actives have a fitted effect of over 60% in size; further: potency means the concentration at half of the fitted maximal effect; details: P. falciparum in erythrocytes, SYBR Green DNA, 72 h; series mostly up to 12.8 µM
Summary of the method: (§1)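 In a 72 h erythrocytic culture (37 C, humidified, 5% CO2) at 2.5% hematocrit and 0.3% starting parasitemia, compounds were tested; SYBR Green I in detergent lysis buffer stained parasite DNA overnight.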

CP260 = experiment: as above; details: P. falciparum in erythrocytes, SYBR Green DNA, 72 h; series mostly up to 12.8 µM
Summary of the method: as §1

CP335 = experiment: as above; details: P. falciparum in erythrocytes, SYBR Green DNA, 72 h; series mostly up to 12.8 µM
Summary of the method: as §1

P94_40 = experiment: as above; details: P. falciparum in erythrocytes, SYBR Green DNA, 72 h; series mostly up to 12.8 µM
Summary of the method: as §1

[3] = biological target: Cytochrome P450 2C19 (Homo sapiens) (UniProt P33261); experiment: qHTS Assay for Inhibitors and Substrates of Cytochrome P450 2C19 (AID 899); further: nearly all actives have a fitted effect of over 60% in size
Sequence of Cytochrome P450 2C19 (Homo sapiens) (P33261 whole entry, looked up): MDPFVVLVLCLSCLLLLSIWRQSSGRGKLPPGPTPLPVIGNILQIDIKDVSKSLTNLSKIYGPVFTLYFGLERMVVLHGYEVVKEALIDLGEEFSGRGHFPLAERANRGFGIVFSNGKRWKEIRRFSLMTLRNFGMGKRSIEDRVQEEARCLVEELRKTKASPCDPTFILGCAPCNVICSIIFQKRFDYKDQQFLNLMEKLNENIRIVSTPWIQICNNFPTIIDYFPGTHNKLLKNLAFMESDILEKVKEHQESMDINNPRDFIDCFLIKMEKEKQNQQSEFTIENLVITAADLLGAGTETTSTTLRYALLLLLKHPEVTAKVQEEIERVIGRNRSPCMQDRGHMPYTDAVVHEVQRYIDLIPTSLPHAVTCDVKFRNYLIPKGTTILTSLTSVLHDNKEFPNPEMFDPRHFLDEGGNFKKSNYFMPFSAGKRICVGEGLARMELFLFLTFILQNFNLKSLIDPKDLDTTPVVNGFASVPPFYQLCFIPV
Summary of the method: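 Reactions contain 5nM enzyme, 10uM Luciferin-H EGE (KM) and 50mM KPO4; compound preincubates 10 min at 37C, NADPH regeneration starts turnover for 60 min. Luminescence after detection reagent gives activity.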

[4] = S16 Schwann cell PMP22 intronic element firefly luciferase assay (AID 624032);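 further: plate controls were DMSO for no effect and PTC124 positive control mean for full effect; nearly all actives have a fitted effect of over 30% in size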
Summary of the method: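 Luciferase reporter of PMP22 intronic-element expression in stably transfected S16 rat Schwann cells, read by ONE-Glo luminescence after 24 h compound exposure at 37 C. Activity scaled between DMSO (0%) and positive-control PTC124; concentration-effect curves quality-classified.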

CP211 = experiment: qHTS profiling for inhibitors of Plasmodium falciparum proliferation (AID 504749); further: nearly all actives have a fitted effect of over 60% in size; further: potency means the concentration at half of the fitted maximal effect; details: P. falciparum in erythrocytes, SYBR Green DNA, 72 h; series mostly up to 12.8 µM
Summary of the method: as §1

CP215 = experiment: as above; details: P. falciparum in erythrocytes, SYBR Green DNA, 72 h; series mostly up to 12.8 µM
Summary of the method: as §1

CP266 = experiment: as above; details: P. falciparum in erythrocytes, SYBR Green DNA, 72 h; series mostly up to 12.8 µM
Summary of the method: as §1

CP269 = experiment: as above; details: P. falciparum in erythrocytes, SYBR Green DNA, 72 h; series mostly up to 12.8 µM
Summary of the method: as §1

CP315 = experiment: as above; details: P. falciparum in erythrocytes, SYBR Green DNA, 72 h; series mostly up to 12.8 µM
Summary of the method: as §1

GB4 = experiment: as above; details: P. falciparum in erythrocytes, SYBR Green DNA, 72 h; series mostly up to 12.8 µM
Summary of the method: as §1

PC26 = experiment: as above; details: P. falciparum in erythrocytes, SYBR Green DNA, 72 h; series mostly up to 12.8 µM
Summary of the method: as §1

W2 = experiment: as above; details: P. falciparum in erythrocytes, SYBR Green DNA, 72 h; series mostly up to 12.8 µM
Summary of the method: as §1

CP297 = experiment: as above; details: P. falciparum in erythrocytes, SYBR Green DNA, 72 h; series mostly up to 12.8 µM
Summary of the method: as §1

[5] = biological target: Cytochrome P450 3A4 (Homo sapiens) (UniProt P08684); experiment: qHTS Assay for Activators of Cytochrome P450 3A4 (AID 885); further: nearly all actives have a fitted effect of over 65% in size
Sequence of Cytochrome P450 3A4 (Homo sapiens) (P08684 whole entry, looked up): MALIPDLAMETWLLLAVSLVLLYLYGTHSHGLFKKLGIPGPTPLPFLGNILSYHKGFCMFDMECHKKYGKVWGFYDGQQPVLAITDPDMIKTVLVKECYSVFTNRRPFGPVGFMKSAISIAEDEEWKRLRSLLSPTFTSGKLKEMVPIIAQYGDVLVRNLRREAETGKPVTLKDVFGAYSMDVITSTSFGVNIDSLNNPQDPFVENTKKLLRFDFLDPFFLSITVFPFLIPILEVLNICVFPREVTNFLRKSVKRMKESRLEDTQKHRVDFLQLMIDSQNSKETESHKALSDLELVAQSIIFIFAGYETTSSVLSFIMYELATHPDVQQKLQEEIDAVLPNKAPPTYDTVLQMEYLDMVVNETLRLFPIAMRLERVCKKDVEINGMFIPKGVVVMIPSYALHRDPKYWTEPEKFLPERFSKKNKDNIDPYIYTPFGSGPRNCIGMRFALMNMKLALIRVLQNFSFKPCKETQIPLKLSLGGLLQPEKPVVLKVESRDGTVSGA
Summary of the method: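 Human CYP3A4 dealkylates Luciferin-PPXE to luciferin, which luciferase detection converts to light. Substrate was at its KM (25uM), buffer 200mM KPO4, reaction 60 min at RT.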

[6] = biological target: Cytochrome P450 2D6 (Homo sapiens) (UniProt P10635); experiment: qHTS Assay for Inhibitors and Substrates of Cytochrome P450 2D6 (AID 891)
Sequence of Cytochrome P450 2D6 (Homo sapiens) (P10635 whole entry, looked up): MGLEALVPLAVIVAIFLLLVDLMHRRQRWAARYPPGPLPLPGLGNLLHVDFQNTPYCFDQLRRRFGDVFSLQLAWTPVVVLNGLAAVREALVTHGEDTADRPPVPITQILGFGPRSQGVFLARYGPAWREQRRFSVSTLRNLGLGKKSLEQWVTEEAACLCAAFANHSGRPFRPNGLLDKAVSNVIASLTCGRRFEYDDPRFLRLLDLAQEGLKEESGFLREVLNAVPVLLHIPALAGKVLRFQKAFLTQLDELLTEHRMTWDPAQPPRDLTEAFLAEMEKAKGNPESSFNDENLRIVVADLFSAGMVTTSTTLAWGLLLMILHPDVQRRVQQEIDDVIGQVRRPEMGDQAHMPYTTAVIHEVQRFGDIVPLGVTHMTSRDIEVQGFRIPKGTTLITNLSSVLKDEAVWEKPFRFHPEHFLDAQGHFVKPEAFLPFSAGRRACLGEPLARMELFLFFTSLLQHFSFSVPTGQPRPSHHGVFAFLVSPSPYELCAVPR
Summary of the method: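 Luminescent read-out of luciferin formed by 5 nM human CYP2D6 demethylating 30 uM Luciferin-ME EGE (Km level) over 60 min at room temperature after NADPH regeneration addition. Data normalized to full inhibition by 1.43 uM quinidine.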

CC(=O)N(C[C@@H](C)C(=O)O)c1c(I)cc(I)c(N)c1I
inactive: Potency [1] | outcome [2] | Potency (7G8) | Potency (CP260) | Potency (CP335) | Potency (P94_40)

CCOC(=O)[C@H](CCc1ccccc1)N[C@@H](C)C(=O)N1[C@H](C(=O)O)C[C@H]2CCC[C@@H]21
inactive: outcome [3] | Potency [4] | Potency (7G8) | Potency (CP211) | Potency (CP215) | Potency (CP260) | Potency (CP266) | Potency (CP269) | Potency (CP315) | Potency (CP335) | Potency (GB4) | Potency (P94_40) | Potency (PC26) | Potency (W2)

CCC(=O)O[C@@H]1[C@H](C)O[C@H](O[C@H]2[C@@H](N(C)C)[C@H](O)[C@@H](O[C@@H]3[C@@H](CC=O)C[C@@H](C)[C@@H](O)/C=C\C=C/C[C@@H](C)OC(=O)C[C@@H](OC(=O)CC)[C@H]3OC)O[C@H]2C)C[C@]1(C)O
active: Potency (W2) 2.03 µM
inactive: outcome [2] | Potency (GB4) | Potency (PC26)

NS(=O)(=O)c1cc2c(cc1Cl)N[C@@H](CC1CCCC1)NS2(=O)=O
inactive: Potency [1] | outcome [2] | Potency [4] | Potency (7G8) | Potency (CP211) | Potency (CP215) | Potency (CP260) | Potency (CP266) | Potency (CP269) | Potency (CP297) | Potency (CP315) | Potency (CP335) | Potency (GB4) | Potency (P94_40) | Potency (PC26) | Potency (W2)

C=CCOc1ccccc1OC[C@H](O)CNC(C)C
inactive: Potency [1] | outcome [2] | Potency [4] | Potency (7G8) | Potency (CP211) | Potency (CP260) | Potency (CP269) | Potency (CP335) | Potency (PC26)
active: Potency (W2) 1.14 µM

CN(C)CCn1nnnc1SCC1=C(C(=O)O)N2C(=O)[C@@H](NC(=O)Cc3csc(N)n3)[C@@H]2SC1
active: Potency (7G8) 3.55 µM | Potency (W2) 6.42 µM
inactive: Potency [4] | Potency (CP211) | Potency (CP215) | Potency (CP266) | Potency (CP297) | Potency (CP315)

COC(=O)C1=C(C)NC(C)=C(C(=O)OC(C)C)[C@H]1c1cccc2nonc12
inactive: outcome [2] | Potency (CP266)
active: Potency (7G8) 3.16 µM

O=C1O[C@H](CN2CCOCC2)CN1/N=C\c1ccc([N+](=O)[O-])o1
active: Potency (7G8) 3.55 µM
inactive: outcome [2] | Potency [4] | Potency (CP211) | Potency (CP215) | Potency (CP266) | Potency (CP269) | Potency (CP297) | Potency (CP315) | Potency (CP335) | Potency (GB4) | Potency (PC26)

C[C@H](Oc1ccccc1)C(=O)N[C@@H]1C(=O)N2[C@@H]1SC(C)(C)[C@@H]2C(=O)O
inactive: outcome [2] | Potency [4] | Potency (7G8) | Potency (CP211) | Potency (CP215) | Potency (CP260) | Potency (CP266) | Potency (CP269) | Potency (CP297) | Potency (CP315) | Potency (GB4) | Potency (P94_40) | Potency (PC26) | Potency (W2)

NC(=O)N[C@H]1NC(=O)NC1=O
inactive: Potency [4] | Potency (7G8) | Potency (CP211) | Potency (CP215) | Potency (CP260) | Potency (CP266) | Potency (CP269) | Potency (CP297) | Potency (CP315) | Potency (CP335) | Potency (P94_40) | Potency (PC26) | Potency (W2)

CC(C)(N=NC(C)(C)C(=N)N)C(=N)N
inactive: Potency [5] | activity change, negative = inhibition [6] 23.6% [at 11.4 µM]

C[C@@H]1Cc2ccccc2N1NC(=O)c1ccc(Cl)c(S(N)=O)c1 (stereo partly specified)
inactive: outcome [2] | Potency (CP211) | Potency (CP215) | Potency (CP260) | Potency (CP266) | Potency (CP269) | Potency (CP297) | Potency (CP315) | Potency (CP335) | Potency (GB4) | Potency (P94_40) | Potency (PC26) | Potency (W2)

CC[C@H](CO)NCCN[C@@H](CC)CO
inactive: Potency [1] | outcome [2] | Potency [4] | Potency (7G8) | Potency (CP211) | Potency (CP215) | Potency (CP260) | Potency (CP266) | Potency (CP269) | Potency (CP297) | Potency (CP315) | Potency (CP335) | Potency (GB4) | Potency (P94_40) | Potency (PC26) | Potency (W2)

COCC(=O)Nc1c(I)c(C(=O)NC[C@@H](O)CO)c(I)c(C(=O)N(C)C[C@@H](O)CO)c1I
inactive: outcome [2] | Potency (7G8) | Potency (CP211) | Potency (CP215) | Potency (CP260) | Potency (CP266) | Potency (CP269) | Potency (CP297) | Potency (CP315) | Potency (CP335) | Potency (GB4) | Potency (P94_40) | Potency (PC26) | Potency (W2)

NC(=O)N/N=C\c1ccc([N+](=O)[O-])o1
inactive: Potency [5]

C[N+]1(C)C[C@@H](O)C[C@@H]1C(=O)[O-]
inactive: Potency [3]

CC(=O)[C@@H]1CC[C@@H]2[C@@H]3C[C@H](C)C4=CC(=O)CC[C@@]4(C)[C@H]3[C@H](O)C[C@]21C
inactive: Potency [5] | outcome [2] | Potency [4] | Potency (CP211) | Potency (CP215) | Potency (CP260) | Potency (CP266) | Potency (CP269) | Potency (CP315) | Potency (CP335) | Potency (GB4) | Potency (PC26)
active: Potency [1] 0.398 µM

C[C@@]12CC[C@@H]3c4ccc(O)cc4CC[C@H]3[C@H]1C[C@@H](O)[C@H]2O
inactive: Potency [1]
